eIF4E 4G PPI = inhibitors of eIF4E and eIF4G interaction in translation initiation. P63073+Q04637. TR-FRET eIF4E-eIF4GI(517-606) binding, 2 h. inhibition, % at 21.7 µM. 0.37% of 220,000 active. AID 782
Bim-Mcl-1 = inhibitors of Bim-Mcl-1 interaction, human; Q07820; Bead-based flow cytometry, Bim peptide-Mcl-1 binding; inhibition, % at 10 µM; 0.1% of 190,000 active; AID 1009; in the data active means inhibition above about 40%
NCF1 inh = inhibitors of human p47phox binding | AID 1274 | p47phox/p22phox peptide binding, fluorescence polarization, 2 h | P14598 | inhibition, % at 24.7 µM | 0.53% of 220,000 active
Target sequence (P14598 whole entry, looked up): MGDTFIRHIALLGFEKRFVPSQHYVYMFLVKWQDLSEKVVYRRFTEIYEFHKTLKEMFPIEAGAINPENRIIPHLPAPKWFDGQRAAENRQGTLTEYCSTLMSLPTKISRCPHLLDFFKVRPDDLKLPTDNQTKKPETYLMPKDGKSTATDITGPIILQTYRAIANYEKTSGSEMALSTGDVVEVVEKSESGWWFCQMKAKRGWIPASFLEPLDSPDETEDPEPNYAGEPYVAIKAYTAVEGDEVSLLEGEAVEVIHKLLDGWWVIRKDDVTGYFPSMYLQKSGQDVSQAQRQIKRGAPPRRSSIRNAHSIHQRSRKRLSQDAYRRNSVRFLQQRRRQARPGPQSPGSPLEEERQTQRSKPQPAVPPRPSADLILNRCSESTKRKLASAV
14-3-3 Bad inh = disrupts binding of bovine 14-3-3 zeta to phospho-Bad peptide | 0.71% of 220,000 active | TR-FRET 14-3-3zeta/Dy647-pBad peptide displacement, 1 h | P63103 | inhibition, % at 21.7 µM;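 active means inhibition above about 70%, limit read from the data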
Mcl1-Noxa inh = Mcl-1/Noxa interaction inhibition | 1.5% of 220,000 active | inhibition, % at 21.7 µM | TR-FRET Mcl-1/Noxa peptide binding, 2 h | AID 1022;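 active means compounds that cut the protein-peptide binding signal by more than 50% relative to plate controls in a single-dose test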;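 further: His-tagged Mcl-1 with rhodamine Noxa BH3 peptide and terbium anti-His antibody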
Mcl1-Bid inh = Mcl-1/Bid interaction inhibition; inhibition, % at 21.7 µM; TR-FRET Mcl-1/Bid-Dy647 peptide binding, 1536-well; 0.97% of 220,000 active; Q07820; AID 1021;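 active means compounds that cut the binding signal by more than half at the single screening dose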;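 further: His-tagged Mcl-1 with europium anti-His antibody binding Bid BH3 peptide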
Numbers stand for hits; - = inactive; . = no result given; [ ] = another dose, or the depositor's remark. The list is not random: actives were taken first. Their share in the collection is about 3.3%.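 How the source made its calls, unless noted: active means inhibition above about 30% (limit read from the data); inactive means the rest.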

SMILES	eIF4E 4G PPI	Bim-Mcl-1	NCF1 inh	14-3-3 Bad inh	Mcl1-Noxa inh	Mcl1-Bid inh
CC(C)CN(CC(C)C)C(=S)NC1CCCCC1	-	-	-	-	-	93.0
CCN(c1ccc(NC(=O)COC(=O)c2cccs2)cc1)C(C)C	-	-	-	-	87.2	-
CC1CCC2(CC1)NC(=O)N(CC(=O)NC(=O)Nc1ccc3c(c1)OCCO3)C2=O (centres undefined)	-	.	-	-	-	-
O=C(COC(=O)c1cc(S(=O)(=O)NCc2ccccc2)ccc1O)c1cc2ccccc2o1	-	.	-	-	-	-
S=c1[nH]nc(-c2cc(-c3ccccc3)n[nH]2)n1/N=C/c1c(Cl)cccc1Cl	-	.	-	-	-	-
CN(C)S(=O)(=O)c1cccc(NC(=O)c2cc3ccccc3o2)c1	-	-	-	75.1[fluorescence artefact?]	-	-
COc1ccc(-c2nn(-c3ccccc3)cc2C(=O)N/N=C/c2ccc([N+](=O)[O-])o2)cc1	-	-	-	-	52	-
CCN(CC)S(=O)(=O)c1ccc(N2CCOCC2)c(NC(=O)c2ccc(C#N)cc2)c1	-	-	-	-	-	-
CCOC(=O)c1c(C)[nH]c(C(=O)CSc2nnc(-c3ccncc3)n2CC)c1C	-	-	-	-	-	-
CC(C)(C)OC(=O)N1CCC[C@H]1c1nnc(SCC(=O)Nc2ccc(Br)cc2)o1	-	.	-	-	-	-
Cc1c(CCC(=O)O)c(=O)oc2c(C)c(OCc3cc4c(cc3Cl)OCO4)ccc12	-	.	-	-	58	-
O=C(Nc1ccc(Oc2ccc(NC(=O)Nc3ccccc3Cl)cc2)cc1)Nc1ccccc1Cl	-	.	-	-	-	-
CSC1=N/C(=C\c2ccccc2Cl)C(=O)N1N(C)C	-	.	-	-	-	-
COc1cc(NC(=O)C2CCN(S(=O)(=O)c3cccc4nonc34)CC2)cc(OC)c1	-	-	-	-	-	81.1
Cc1ccc(/C=C/C(=O)N2CCc3ccccc32)o1	-	-	-	-	61	-
Cc1ccc(-n2[nH]c(=O)c3cccnc32)cc1	-	-	-	-	64.6	-
C=C(C)C(=O)Nc1cccc(C2=NOC3(C2)C[C@H](C(N)=O)N(C(=O)CC)C3)c1 (some centres undefined)	-	.	-	-	69.3	-
C=CCn1c(=NC(=O)c2ccco2)sc2cc(C(=O)OCC)ccc21	-	-	-	-	-	50.9
COc1cc(CN2CCN(C(=O)CC(C)C)CC2)cc(OC)c1O	-	-	-	-	-	50.9
CCNS(=O)(=O)c1ccc2c(c1)n(C)c(=O)n2C	-	-	-	-	-	-
Cn1cc(C(=O)CCl)c2ccccc21	-	-	-	-	-	-
O=C(O)CCCNc1ccc(S(=O)(=O)Nc2ccccc2C(=O)O)cc1C(=O)O	-	-	-	-	60	-
C#CCOCCOCCOCCNc1nc(N2CCN(C(=O)[C@H](CCC(=O)O)n3cc(C(N)Cc4ccc(O)cc4)nn3)CC2)nc(N2CCN(C(=O)[C@H](CCC(=O)O)n3cc(C(N)CC(C)C)nn3)CC2)n1 (some centres undefined)	-	-	-	-	-	60
O=C(NC(Cc1ccccc1)C(=O)O)c1ccc(S(=O)(=O)N2CCCCC2)cc1 (centres undefined)	-	-	-	-	-	99.2
CCOC(=O)Cn1nc(C)c(NC(=O)c2ccc([N+](=O)[O-])c(C)c2)c1C	-	-	-	-	-	-
SMILES	eIF4E 4G PPI	Bim-Mcl-1	NCF1 inh	14-3-3 Bad inh	Mcl1-Noxa inh	Mcl1-Bid inh
C#CCOCCOCCOCCNc1nc(N2CCN(C(=O)[C@H]([C@@H](C)CC)n3cc([C@@H](N)CO)nn3)CC2)nc(N2CCN(C(=O)[C@H](Cc3ccc(O)cc3)n3cc([C@@H](N)CC(C)C)nn3)CC2)n1	-	-	-	-	-	63
COc1cc(CN2CCN(C(=O)CC(C)C)CC2)cc(OC)c1OC	-	-	-	79.7	-	-
CC(C)(C)C(=O)OCc1nc(-c2ccc(C(F)(F)F)cc2)cs1	-	.	-	-	-	-
CCN(CC)c1nc2c3c(nc4c(c3c1C#N)CC(=O)N4c1ccc(Cl)cc1)NC(C)=N2	-	-	-	-	82.5	-
O=C(Nc1ccc(F)cc1)Nc1csc2ccccc12	-	.	-	-	-	-
CCc1ccc(/C=C2\Oc3c(ccc(O)c3CN3CCN(CCO)CC3)C2=O)cc1	72	.	-	-	-	-
CCC(=O)Nc1cccc(NC(=O)c2ccc(C)cc2Cl)c1	-	-	-	-	-	-
CCOc1cc(N2CCOCC2)c(OCC)cc1NC(C)C(=O)N1CCN(CC)CC1 (centres undefined)	-	-	66.7	-	-	-
O=c1c(Cl)c2oc3ccccc3nc-2c2ccccc12	-	-	-	-	62	-
O=C1NN(c2ccc(Cl)c(Cl)c2)C(=O)/C1=C/c1cccc(OC(=O)c2cccs2)c1	-	-	-	-	96	90
CCn1c(C)c(C2=CCN(S(=O)(=O)c3ccccc3)CC2)c2ccccc21	-	-	-	-	-	-
Oc1ccc(/C=N/Nc2cc(N3CCCC3)nc(N3CCCC3)n2)cc1O	-	-	-	-	65	-
CCCCCn1c(N)c(-c2nc3ccccc3o2)c2c([N+](=O)[O-])nn(CC)c(=O)c21	-	-	-	-	97	60
O=C(COc1ccccc1[N+](=O)[O-])NNC(=O)Nc1cccc2ccccc12	-	-	-	-	-	-
CCCc1nc2ccccc2c(=O)n1CC(=O)c1ccccc1	-	-	-	-	-	-
O=C(COC(=O)C12CC3CC(CC(Br)(C3)C1)C2)Nc1cccnc1Cl	-	-	-	-	-	-
COc1ccc(-n2c(O)c(C=Nc3ccccc3)c3ccccc3c2=O)cc1	-	-	-	-	-	-
CN(Cc1ccon1)Cc1cn(Cc2ccccc2)nc1-c1ccc2c(c1)OCO2	-	-	-	-	-	-
FC(F)(F)c1cccc(N2CCN(CC3CC4C=CC3C4)CC2)c1 (centres undefined)	-	-	-	83.0	-	-
CC1(c2nnc(-c3ccncc3)o2)CC(c2ccc(F)cc2)=NO1 (centres undefined)	-	.	-	-	-	-
Cc1cc(N2C(=O)C3C4CC(c5ccccc5)C(C4)C3C2=O)no1 (centres undefined)	-	-	-	-	-	-
COc1cccc(-n2c(SCc3cc(=O)oc4cc(O)c(O)cc34)nc3ccccc3c2=O)c1	-	-	-	-	100.3	-
Cc1c(Cl)cccc1Nc1nc(N)nc(CN2CCc3ccccc3C2)n1	-	-	-	-	-	-
O=C(c1ccc(Cl)cc1)c1c[nH]c(C(=O)NNc2ccccc2)c1	-	-	-	-	-	-
Cc1c(O)ccc(/C=N/Nc2nc(-c3cccnc3)nc3ccccc23)c1O	-	.	-	-	89	-
